From PubChem BioAssay AID504554 (Johns Hopkins Ion Channel Center, 2011)
Calls of active or inactive are those of the source.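 How the source made its calls: active means peak TRPC4 channel inhibition over 30% at some tested dose, plus a fitted dose response curve; inactive means no inhibition at any dose, or no curve fitted.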

target: Short transient receptor potential channel 4 (Mus musculus) (UniProt Q9QUQ5); assay: TRPC4 channel inhibition, specificity check, SAR follow-up, selectivity assay for TRPC6 selective inhibitor project, cell-based, HEK293 TRPC4/mu-opioid, concentration-response (AID 504554); details: DAMGO-evoked Fluo-4 calcium ratio; series mostly up to 6.67 µM; fluorescence ratio, lower = inhibition: at the top concentration
Sequence (Q9QUQ5 whole entry, looked up): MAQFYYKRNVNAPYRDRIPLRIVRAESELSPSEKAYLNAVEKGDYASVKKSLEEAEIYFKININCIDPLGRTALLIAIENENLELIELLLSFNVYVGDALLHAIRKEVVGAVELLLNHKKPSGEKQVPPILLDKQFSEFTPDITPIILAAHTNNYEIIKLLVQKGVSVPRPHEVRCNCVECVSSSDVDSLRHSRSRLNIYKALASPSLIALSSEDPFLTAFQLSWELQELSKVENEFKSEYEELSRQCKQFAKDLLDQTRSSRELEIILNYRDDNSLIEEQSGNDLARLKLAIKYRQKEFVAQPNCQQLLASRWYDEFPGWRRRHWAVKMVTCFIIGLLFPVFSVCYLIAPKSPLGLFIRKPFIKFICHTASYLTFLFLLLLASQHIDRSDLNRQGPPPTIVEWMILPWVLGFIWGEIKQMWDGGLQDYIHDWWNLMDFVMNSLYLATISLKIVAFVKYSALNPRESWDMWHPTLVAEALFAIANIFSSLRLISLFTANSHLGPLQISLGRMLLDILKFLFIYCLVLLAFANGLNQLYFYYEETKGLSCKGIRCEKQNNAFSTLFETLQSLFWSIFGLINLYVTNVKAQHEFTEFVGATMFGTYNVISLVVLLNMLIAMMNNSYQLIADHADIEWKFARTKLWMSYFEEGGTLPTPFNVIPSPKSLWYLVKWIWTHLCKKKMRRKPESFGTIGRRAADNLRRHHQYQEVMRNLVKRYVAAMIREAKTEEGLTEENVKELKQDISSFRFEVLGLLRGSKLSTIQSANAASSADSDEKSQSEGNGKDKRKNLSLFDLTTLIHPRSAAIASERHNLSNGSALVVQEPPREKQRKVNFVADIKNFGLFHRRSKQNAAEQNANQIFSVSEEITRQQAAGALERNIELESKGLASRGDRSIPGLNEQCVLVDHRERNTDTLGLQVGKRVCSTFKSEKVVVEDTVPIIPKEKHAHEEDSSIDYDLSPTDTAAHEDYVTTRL

Fluorescence ratio, lower = inhibition, inactive:
COc1ccc(CNc2ccc3c(c2)ncn3-c2ccccc2)cc1 47
CC(C)c1ccc(CNc2ccc3c(c2)ncn3C(C)(C)C)cc1 38.7
COc1ccc(OC)c(CNc2ccc3c(c2)ncn3C(C)(C)C)c1 42.2
CC(C)(C)n1cnc2cc(NC(=O)c3ccccc3)ccc21 48.3
COc1cc(C(=O)Nc2ccc3c(c2)ncn3C(C)(C)C)cc(OC)c1OC 58.2
CC(C)(C)n1cnc2cc(NCc3ccco3)ccc21 57.3
CC(C)(C)n1cnc2cc(NC(=O)c3ccc(Cl)cc3)ccc21 50.5
COc1ccc(CNc2ccc3c(c2)ncn3C(C)(C)C)cc1 51.1
CCCC(=O)Nc1ccc2c(c1)ncn2C(C)(C)C 55.1
CCOc1ccc(CNc2ccc3c(c2)ncn3C)cc1 54.2
COc1ccc(CNc2ccc3c(c2)ncn3C(C)(C)C)cc1OC 50
CC(=O)Nc1ccc2c(c1)ncn2C(C)(C)C 52.3
CC(C)(C)n1cnc2cc(NCc3ccc(Cl)cc3Cl)ccc21 39.5
CC(C)(C)n1cnc2cc(NCc3cccs3)ccc21 49
CCOc1ccc(CNc2ccc3c(c2)ncn3C(C)(C)C)cc1 44.9
CCc1ccc(CNc2ccc3c(c2)ncn3C(C)(C)C)cc1 40.6
CCN(CC)c1ccc(CNc2ccc3c(c2)ncn3C(C)(C)C)cc1 53.8
CCOc1ccccc1CNc1ccc2c(c1)ncn2C(C)(C)C 40.9
CCC(=O)Nc1ccc2c(c1)ncn2C(C)(C)C 54.4
CC(C)(C)n1cnc2cc(NCc3ccccc3Cl)ccc21 38.5
CC(C)(C)n1cnc2cc(NCc3cccc4ccccc34)ccc21 38.9
CC(C)(C)n1cnc2cc(NCc3ccccc3O)ccc21 50.7
COc1ccc(CNc2ccc3c(c2)ncn3C(C)(C)C)c(OC)c1 52.9
CC(C)(C)n1cnc2cc(NCc3cccc(Br)c3)ccc21 47.9
CC(C)(C)n1cnc2cc(NCc3ccc(Br)cc3)ccc21 49.4
CC(C)(C)n1cnc2cc(NC(=O)c3cccs3)ccc21 55.2
COc1ccccc1CNc1ccc2c(c1)ncn2C(C)(C)C 44.4
CCOc1ccc(CNc2ccc3c(c2)ncn3-c2ccccc2)cc1 52.6
Cc1ccc(CNc2ccc3c(c2)ncn3C(C)(C)C)cc1 41.2
COc1cccc(CNc2ccc3c(c2)ncn3C)c1OC 53.2

outcome, inactive:
CN(C)c1ccc(CNc2ccc3c(c2)ncn3C(C)(C)C)cc1
COc1cccc(CNc2ccc3c(c2)ncn3C(C)(C)C)c1OC
